Experimental data reported in PubChem BioAssay (NCATS).
Inconclusive results are not listed. A call without a number means that no potency is given here. Values without a mark were called inactive. Active and inactive are the calls of the source. Calls follow the shape of the dose curve; as a rule, active = well fitted curve in the direction sought with a large enough effect; inconclusive = small, poorly fitted or top-dose-only effect, or another doubt; inactive = no such curve, though single readings can be large; an effect the other way counts as inactive or inconclusive.

Legend:
[1] = target: Rap guanine nucleotide exchange factor 3 (Homo sapiens) (UniProt O95398); assay: Confirmatory qHTS for antagonist of cAMP-regulated guanine nucleotide exchange factor 3 (EPAC1) (AID 1645880); also: nearly all actives have a fitted effect of over 55% in size; also: potency is read from the fitted curve at half-maximal effect
Rap guanine nucleotide exchange factor 3 (Homo sapiens), sequence (O95398 whole entry, looked up): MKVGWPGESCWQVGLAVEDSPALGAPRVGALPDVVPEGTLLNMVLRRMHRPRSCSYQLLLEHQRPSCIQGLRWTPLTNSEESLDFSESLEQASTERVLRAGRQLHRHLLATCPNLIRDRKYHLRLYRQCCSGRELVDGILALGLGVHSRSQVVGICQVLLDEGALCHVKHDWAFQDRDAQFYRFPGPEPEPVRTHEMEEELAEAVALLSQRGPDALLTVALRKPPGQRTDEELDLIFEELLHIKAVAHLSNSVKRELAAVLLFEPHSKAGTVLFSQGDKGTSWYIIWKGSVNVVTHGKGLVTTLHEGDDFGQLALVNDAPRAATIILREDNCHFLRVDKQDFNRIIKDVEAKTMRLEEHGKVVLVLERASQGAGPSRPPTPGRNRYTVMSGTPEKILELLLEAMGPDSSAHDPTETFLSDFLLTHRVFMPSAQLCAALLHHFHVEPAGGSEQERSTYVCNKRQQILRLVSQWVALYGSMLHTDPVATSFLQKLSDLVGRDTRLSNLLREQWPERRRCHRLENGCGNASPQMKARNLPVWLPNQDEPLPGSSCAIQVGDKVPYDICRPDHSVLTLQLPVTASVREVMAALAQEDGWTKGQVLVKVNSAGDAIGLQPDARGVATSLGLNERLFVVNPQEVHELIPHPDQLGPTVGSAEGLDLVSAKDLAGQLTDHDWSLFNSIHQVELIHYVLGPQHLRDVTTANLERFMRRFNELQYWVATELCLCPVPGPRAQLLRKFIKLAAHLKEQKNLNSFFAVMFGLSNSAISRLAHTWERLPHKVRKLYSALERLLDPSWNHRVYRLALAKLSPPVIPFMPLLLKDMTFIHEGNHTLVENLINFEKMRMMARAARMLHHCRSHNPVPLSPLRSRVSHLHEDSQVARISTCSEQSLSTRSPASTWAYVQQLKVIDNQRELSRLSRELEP
Outline: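 Nucleotide exchange uses 100 nM EPAC1, 250 nM RAP1B-BODIPY-GDP and 50 uM GDP, with compounds in a concentration-titration series. After 5 min at room temperature, fluorescence (480 nm ex/540 nm em) is read every 5 min for 30 min. Data are normalized to control ATA and DMSO.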

[2] = target: Rap guanine nucleotide exchange factor 3 (Homo sapiens) (UniProt O95398); assay: Confirmatory qHTS for agonist of cAMP-regulated guanine nucleotide exchange factor 3 (EPAC1) (AID 1645881);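 also: EPAC1 catalysed release of BODIPY-GDP from Rap1B seen as fluorescence loss; nearly all actives have a fitted effect of over 75% in size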
[3] = target: Rap guanine nucleotide exchange factor 4 (Homo sapiens) (UniProt Q8WZA2); assay: Confirmatory qHTS for agonist of cAMP-regulated guanine nucleotide exchange factor 4 (EPAC2) (AID 1645884);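 also: nucleotide exchange releases bodipy-GDP from Rap1 and this lowers its fluorescence; nearly all actives have a fitted effect of over 65% in size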; also: potency is read from the fitted curve at half-maximal effect
Rap guanine nucleotide exchange factor 4 (Homo sapiens), sequence (Q8WZA2 whole entry, looked up): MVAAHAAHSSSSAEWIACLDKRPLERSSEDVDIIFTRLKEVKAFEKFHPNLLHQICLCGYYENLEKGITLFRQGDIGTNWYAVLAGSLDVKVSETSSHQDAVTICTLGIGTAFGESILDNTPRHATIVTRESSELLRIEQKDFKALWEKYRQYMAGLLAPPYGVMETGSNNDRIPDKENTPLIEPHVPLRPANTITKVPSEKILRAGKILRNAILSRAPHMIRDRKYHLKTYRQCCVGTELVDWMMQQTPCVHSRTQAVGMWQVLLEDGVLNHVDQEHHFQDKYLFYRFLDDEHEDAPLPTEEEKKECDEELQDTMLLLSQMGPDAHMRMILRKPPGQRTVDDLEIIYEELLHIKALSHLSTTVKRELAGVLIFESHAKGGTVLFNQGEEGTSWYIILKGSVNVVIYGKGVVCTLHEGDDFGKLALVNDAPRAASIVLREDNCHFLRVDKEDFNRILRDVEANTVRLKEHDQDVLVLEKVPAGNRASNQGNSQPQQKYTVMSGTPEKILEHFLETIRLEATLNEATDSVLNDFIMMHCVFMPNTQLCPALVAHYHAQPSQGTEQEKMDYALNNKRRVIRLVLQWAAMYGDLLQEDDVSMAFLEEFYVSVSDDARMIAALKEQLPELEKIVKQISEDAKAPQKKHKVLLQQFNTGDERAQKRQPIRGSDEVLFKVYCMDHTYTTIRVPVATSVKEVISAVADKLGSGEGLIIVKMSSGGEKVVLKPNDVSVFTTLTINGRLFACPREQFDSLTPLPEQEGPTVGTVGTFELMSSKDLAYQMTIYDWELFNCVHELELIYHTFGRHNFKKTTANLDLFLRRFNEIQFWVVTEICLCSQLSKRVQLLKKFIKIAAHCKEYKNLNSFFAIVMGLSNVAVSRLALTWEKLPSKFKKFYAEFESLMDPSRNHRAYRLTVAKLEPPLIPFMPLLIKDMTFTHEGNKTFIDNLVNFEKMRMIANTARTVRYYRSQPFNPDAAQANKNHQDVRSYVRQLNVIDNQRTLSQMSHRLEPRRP

[4] = target: Rap guanine nucleotide exchange factor 4 (Homo sapiens) (UniProt Q8WZA2); assay: Confirmatory qHTS for antagonist of cAMP-regulated guanine nucleotide exchange factor 4 (EPAC2) (AID 1645885); also: nearly all actives have a fitted effect of over 25% in size; also: potency is read from the fitted curve at half-maximal effect
[5] = target: Rap guanine nucleotide exchange factor 3 (Homo sapiens) (UniProt O95398); assay: Counterscreen qHTS for antagonist of cAMP-regulated guanine nucleotide exchange factor 3 (EPAC1) (AID 1645888);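 also: fluorescence loss as bound BODIPY-GDP is released from Rap1B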
Outline: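 Measured: fluorescence of BODIPY-GDP bound to Rap1B, which falls as exchange proceeds. Conditions include 50 uM competing GDP, 5 and 30 min reads, and a later cAMP challenge for antagonist detection.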

| Compound | Potency [1] | Potency [2] | Potency [3] | Potency [4] | activation [3] | Potency [5] | activity change, negative = inhibition [5] | outcome [4] |
| --- | --- | --- | --- | --- | --- | --- | --- | --- |
| Cn1c(O)c(N=NC(=O)c2ccccc2O)c2ccccc21 | 53.6 µM (active) | inactive | inactive | inactive |  |  |  |  |
| COC(=O)c1cc(CNC(=O)c2ccccn2)cc(NC(=O)c2ccccc2OC)c1 | inactive | inactive | inactive | inactive |  |  |  |  |
| CC(=O)CCc1oc2ccc(C)cc2c1-c1ccccc1 | inactive | inactive | inactive | inactive |  |  |  |  |
| Cc1nc2ccccc2c(=O)n1/N=C/c1ccccc1O | 35.5 µM (active) | inactive |  | inactive | 1.94% [at 17.1 µM, percent relative to cAMP agonist control] |  |  |  |
| O=c1[nH]c([N+](=O)[O-])nn1C(c1ccccc1)c1ccccc1 | inactive | inactive | inactive | 26.9 µM (active) |  |  |  |  |
| CC1CN(C(=O)N2CCOCC2)CCN1C(=O)N1CCOCC1 (stereo not given) | inactive | inactive | inactive | inactive |  | inactive |  |  |
| CC(C)CC1C(=O)N(Cc2cn(CCC3OCCCO3)nn2)CCS(=O)(=O)N1Cc1ccc(-c2ccc(F)cc2)cc1 (stereo not given) | inactive | inactive | inactive | inactive |  |  |  |  |
| O=C(O)c1ccccc1N/N=C/C1=C(N2CCOCC2)C(=C\c2ccccc2)/CC1 | 67.5 µM (active) | inactive | inactive | inactive |  | inactive |  |  |
| Cc1cccc(NC(=O)CC2Nc3cccc4cccc(c34)NC2=O)c1 (stereo not given) | 75.7 µM (active) | inactive | inactive | inactive |  |  |  |  |
| NS(=O)(=O)c1cc(C(=O)NC2CCSc3ccccc32)ccc1Cl (stereo not given) | 13.5 µM (active) | inactive | inactive | 30.1 µM (active) |  |  |  |  |
| CC(=O)NC(c1ccc2ccccc2c1)c1ccc2cccnc2c1O (stereo not given) | inactive | inactive | inactive | 10.7 µM (active) |  |  |  |  |
| Cc1nc(C)n(CC(=O)NCC2Cc3cc(-c4cccc(OC(F)(F)F)c4)ccc3O2)n1 (stereo not given) | inactive | inactive | inactive | 44.1 µM (active) |  |  |  |  |
| COc1ccc(C(C[N+](=O)[O-])c2c(C)cc3ccccn23)c(OC)c1 (stereo not given) | inactive | inactive |  | inactive | 7.09% [at 17.1 µM, percent relative to cAMP agonist control] |  |  |  |
| O=C(COC(=O)/C=C/c1cccc(C(F)(F)F)c1)NC(=O)NC1CCCC1 | inactive | inactive |  | inactive | 4.78% [at 17.1 µM, percent relative to cAMP agonist control] |  |  |  |
| COc1ccccc1NC(=O)Nc1nc(CC(=O)Nc2ccc(N(C)C)cc2)cs1 | inactive | inactive |  | inactive | 15.9% [at 17.1 µM, percent relative to cAMP agonist control] |  |  |  |
| CN(C)c1ccc(/C=C/c2ccnc3ccc4ccccc4c23)cc1 | 49.8 µM (active) | inactive | inactive | 55.5 µM (active) |  |  |  |  |
| CC(=O)c1ccc(NC(=O)CC2Nc3cccc4cccc(c34)NC2=O)cc1 (stereo not given) | 75.7 µM (active) | inactive | inactive | inactive |  |  |  |  |
| CC/C(=C/c1ccccc1OC)c1cc(-c2ccccc2)cc2oc3ccccc3c12 | inactive | inactive | inactive | inactive |  |  |  |  |
| COc1ccc(CNC(=O)[C@@H]2CC=C[C@@H]3CCN(Cc4ccccc4)C(=O)[C@@H]32)cc1 | inactive | inactive | inactive | inactive |  |  |  |  |
| COC(=O)c1cn(C(=O)c2ccc(OC)cc2)c2ccccc12 | inactive | inactive | 31.6 µM (active) | inactive |  |  |  |  |
| COc1ccc(C(=O)Nc2ccc(-c3cc4ccccc4oc3=O)c(C)c2)cc1Br | inactive | inactive | inactive | inactive |  | inactive |  |  |
| CCOC(=O)C1CCCCN1C(=O)c1oc2c(Cl)cc(C)cc2c1C (stereo not given) | inactive | inactive | inactive | inactive |  | inactive |  |  |
| O=C1C[C@H]2C=CCc3cccc(c32)CN1Cc1ccc(Cl)cc1 | inactive | inactive | inactive | 44.1 µM (active) |  |  |  |  |
| COc1cc(C(=O)N(Cc2cc3ccc(C)cc3nc2N(C)C)C2CC2)cc(OC)c1OC | inactive | inactive | inactive | 17.5 µM (active) |  |  |  |  |

| Compound | Potency [1] | Potency [2] | Potency [3] | Potency [4] | activation [3] | Potency [5] | activity change, negative = inhibition [5] | outcome [4] |
| --- | --- | --- | --- | --- | --- | --- | --- | --- |
| CCOC(=O)[C@H](CCc1ccccc1)N[C@@H](C)C(=O)N1[C@@H](C(=O)O)C[C@@H]2CCC[C@@H]21 | inactive | inactive | inactive | inactive |  |  |  |  |
| Cc1ccc(/C=C2\SC(=S)N(NS(=O)(=O)c3ccc(C)cc3)C2=O)cc1 | 39.8 µM (active) | inactive |  | inactive | 11.9% [at 17.1 µM, percent relative to cAMP agonist control] |  | -10.4% [at 30.8 µM] |  |
| C(=C\c1nccc2ccccc12)/c1ccc(N2CCOCC2)cc1 | inactive | inactive | inactive | inactive |  |  |  |  |
| COc1ccc(S(=O)(=O)N2CCC[C@H]2C(=O)N2CCC[C@H]2C(=O)NCc2ccccc2)cc1C | inactive | inactive |  | inactive | 4.41% [at 17.1 µM, percent relative to cAMP agonist control] |  | -5.32% [at 30.8 µM] |  |
| O=C(Nc1ccccn1)c1cccc(S(=O)(=O)N2CCc3ccccc3C2)c1 | inactive | inactive | inactive | inactive |  | inactive |  |  |
| CN(CC(=O)O)c1ccc(/C=C/c2ccnc3ccccc23)cc1 | inactive | inactive | inactive | 55.5 µM (active) |  |  |  |  |
| COc1ccc(C(=O)NC2CCCc3ccccc32)c(OC)c1OC (stereo not given) | inactive | inactive |  | inactive | 0% [at 17.1 µM, percent relative to cAMP agonist control] |  |  |  |
| O=C(C[N+]12CN3CN(CN(C3)C1)C2)c1ccc(I)cc1 | inactive | inactive | inactive | inactive |  |  |  |  |
| COc1cc2c(cc1OC)-c1cc(NCc3ccccn3)nc(=O)n1CC2 | 37.9 µM (active) | inactive | inactive | inactive |  |  |  |  |
| O=C1[C@H](Cc2ccccc2)NCCCC[C@H](c2ccco2)N1Cc1ccccc1 | inactive | inactive | inactive | inactive |  |  |  |  |
| CCc1nc2c(OCc3ccc(Cl)cc3)cccn2c1N(C)C(=O)c1ccccc1F | inactive | inactive |  | inactive | 3.03% [at 17.1 µM, percent relative to cAMP agonist control] |  | -10.9% [at 30.8 µM] |  |
| COc1ccc(Cl)cc1NC(=O)CN(C)C(=O)c1cc2c(s1)CCC(C)C2 (stereo not given) | inactive | inactive | inactive | inactive |  |  |  |  |
| COc1cccc(C(=O)N(Cc2cc3ccc(C)cc3nc2N(C)C)C2CC2)c1OC | inactive | inactive | inactive | 17.5 µM (active) |  |  |  |  |
| O=C(NCc1ccc(F)cc1)c1ccc2c(=O)n3c(nc2c1)CCCCC3 | inactive | inactive | inactive | inactive |  |  |  |  |
| Nc1nc2c(ncn2[C@@H]2O[C@H](CNCc3ccccc3)[C@@H](O)[C@H]2O)c(=O)[nH]1 | inactive | inactive | inactive | inactive |  | inactive |  |  |
| Cc1cccc(N2CCN(c3ccc(C(=O)O)cc3NC(=O)c3ccccc3F)CC2C)c1 (stereo not given) | 84.9 µM (active) | inactive | inactive |  |  | inactive |  | inactive [at 12.7 µM] |
| Cc1cc(SCC(=O)c2ccc(O)c(O)c2)nc2ccccc12 | 14.1 µM (active) | inactive |  | inactive | 11.2% [at 17.1 µM, percent relative to cAMP agonist control] |  | -6.86% [at 30.8 µM] |  |
| O=C(NCc1ccccc1)c1ccc2nc(-c3ccco3)c(-c3ccco3)nc2c1 | 16.9 µM (active) | inactive | inactive | inactive |  | inactive |  |  |
| CC(C)Cn1c(N)c(C(=O)NCC2CCCO2)c2nc3ccccc3nc21 (stereo not given) | 21.3 µM (active) | inactive | inactive | inactive |  | inactive |  |  |
| CC(=O)c1ccc(NC(=O)CSc2nc(Nc3ccccc3)nc(N3CCOCC3)n2)cc1 | inactive | inactive | inactive | inactive |  | inactive |  |  |
| N#Cc1c(NC(=O)c2ccc(Br)o2)n(-c2ccccc2)c2nc3ccccc3nc12 | 50.1 µM (active) | inactive |  | inactive | 1.83% [at 17.1 µM, percent relative to cAMP agonist control] |  | -1.68% [at 30.8 µM] |  |
| Cc1ccc(NC(=O)c2ccc(Cl)c(S(=O)(=O)N3CCc4ccccc43)c2)nc1 | inactive | inactive | inactive | inactive |  | inactive |  |  |
| CCOc1c(S(=O)(=O)N2CCCC2)ccc(Cl)c1Cl | inactive | inactive | inactive | inactive |  | inactive |  |  |
| CCc1ccc2c(c1)C(NC(C)=O)C(=O)N2CCN1CCOCC1 (stereo not given) | 19 µM (active) | inactive | inactive | inactive |  | inactive |  |  |
